Data from PubChem BioAssay (NCATS).
Inconclusive results are not listed. Where a call stands in place of a potency, no number is given. Calls of active or inactive are those of the source. Calls come from the whole dose curve; as a rule, active = well fitted cell-killing curve with a large enough effect; inconclusive = small, poorly fitted or top-dose-only effect; inactive = flat fitted curve, though single readings scatter. Numbered stars: 1 amine (or outer) side, 2 acyl side, 3 side chain; on linkers, the order of the positions; unused ones are H or OH. Bridge positions count the residues as written; N and C are the ends. Square brackets hold non-standard residues; d marks the D form. Peptide text beside a SMILES is read from it. ξ: configuration not given here. Phe(3R-OH) = O=C([C@@H](N[*:1])[C@H](O[*:3])c1ccccc1)[*:2]; NMeTrp(4-OMe) = CN[C@@H](Cc1c[nH]c2cccc(OC)c12)C(=O)O; ξThr(3R)(O-yl) = C[C@@H](O[*:3])C(N[*:1])C(=O)[*:2]; NMeThr(3ξ) = CN[C@H](C(=O)O)C(C)O; NMeL = CN[C@@H](CC(C)C)C(=O)O; NMeV = CN[C@H](C(=O)O)C(C)C; ξIle = CC[C@H](C)C(N)C(=O)O; ξV = CC(C)C(N)C(=O)O

Assay: Vero-766 cells viability qHTS against the NCATS CANVASS Library: Counterscreen for Zika virus inhibition assay (AID 1347394); note: nearly all actives have a fitted effect of over 60% in size
Conditions: Vero 766 viability, CellTiter-Glo luminescence, 72 h; series mostly up to 46.1 µM
Source text: Natural products and their derivatives continue to be wellsprings of nascent therapeutic potential. However, many laboratories have limited resources for biological evaluation, leaving their previously isolated or synthesized compounds largely or completely untested. To address this issue, the Canvass library of natural products was assembled (https://tripod.nih.gov/canvass), in collaboration with academic and industry researchers, for quantitative high-throughput screening (qHTS) across a diverse set of cell-based and biochemical assays. The pure (>85% purity by liquid chromatography/mass spectrometry [LC/MS]) Canvass library of 346 natural products were submitted by 45 academic laboratories and companies around the world. We collected pure natural products to circumvent deconvolution and structure elucidation due to time and resource limitations. The library was formatted into 1536-well plates and evaluated in 50 qHTS (in an 11-pnt concentration series) bioassays with broad scope of disease-relevant mechanisms. The resulting data set from 50 different assays was then systematically analyzed to identify overall trends and specific natural products with interesting biological activities. Reported herein are the results of each individual qHTS and their corresponding assay protocol. The vero cell viability assay was performed in the absence of Zika virus utilizing Cell Titer Glo to eliminate toxic compounds. A decrease in the luminescence signal is caused by cytotoxic compounds. National Center for Advancing Translational Sciences (NCATS), Rockville, MD National Institute of Health (NIH), Bethesda, Maryland
Zika-counterscreen assay protocol: 1. In a white-solid bottom, 1536-well tissue culture plate (Corning 7494), 3 uL of Vero 766 cells derived (African Green Monkey) were dispensed into columns 1, 2, and 5 - 48 using a Multidrop Combi (Thermo Fisher Scientific) at a final concentration of 1000 cells / well. Media only was dispensed in columns 3 and 4 to be used as a control (100% inhibition). 2. The assay plates were incubated overnight at 37C, 5% CO2, 95% humidity to acclimate and attach. 3. […] of compounds (in DMSO; columns 5-48) were pin transferred into the assay plates using the Kalypsis pin tool (Wako USA) equipped with a 1536-well pin heads. This yields a final concentration range of 0.001 - 77 uM. The assay plates were sealed with breathable film. 4. The assay plates were incubated for 72 hours at 37C, 5% CO2, 95% humidity. 5. After incubation, the seals were removed by Xpeel Automated Plate Seal Remover (Brooks Life Sciences) and 2.5 uL of CellTiter Glo reagent (Promega) was dispensed into the wells (columns 1 - 48, rows 1 - 32). 6. Luminescence signal was obtained via the ViewLux plate reader (Perkin Elmer) using the clear emission filter and 1x binning, 2 seconds exposure settings.
Potency is the fitted concentration of half-maximal effect.

SMILES | Potency
CNc1ccc(Cl)cc1C(=O)OC[C@]1(C)[C@H]2CC[C@]3(C)[C@@H](C[C@@H](OC)[C@H](C)[C@H]3C3=C(O)C(=O)OC3O)[C@]2(C)CC[C@H]1O (stereo not given in full) | inactive
CC(=O)[C@@H]1[C@@H](O)C[C@H]2[C@]3(C)CC[C@H]4C(C)(C)CCC[C@]4(CO)[C@H]3C[C@H]3OC(=O)[C@@H]1[C@@]32C | inactive
C=C[C@]1(C)CC[C@@H]([C@H](C)C(=O)/C=C/C(C)C)O1 | inactive
CN1C(=O)[C@]23SS[C@@]1(C)C(=O)N2[C@H]1Nc2ccccc2[C@]1(c1c[nH]c2ccccc12)[C@@H]3O | 6.6 µM (active)
C[C@@H]1C(=O)[C@]23CC[C@H]1C[C@]21O[C@H]2C(C)(C)C=CC(=O)[C@@]23COC1=O | inactive
CO[C@@H]1[C@H](O)[C@@H](C)O[C@@H](OC[C@H]2/C=C/C=C/C(=O)C(C)C[C@H](C)C(O[C@@H]3O[C@H](C)CC4(OC(=O)O[C@@H]4C)C3O)[C@@H](C)/C=C/C(=O)OC2C)[C@@H]1OC (stereo not given in full) | inactive
CC[C@H](C)C(NC(=O)[C@@H](NC)C(C)C)C(=O)NC1C(=O)N(C)[C@@H](C(C)O)C(=O)N[C@@H](C(C)C)C(=O)N(C)[C@@H](CC(C)C)C(=O)NC(C(C)C)C(=O)N(C)[C@@H](C(C)C)C(=O)N(C)[C@@H](Cc2c[nH]c3cccc(OC)c23)C(=O)N[C@@H](C(C)C)C(=O)N[C@@H]([C@H](O)c2ccccc2)C(=O)N[C@@H](C(C)C)C(=O)O[C@@H]1C (stereo partly drawn) (H-[NMeV][ξIle][ξThr(3R)(O-yl)][NMeThr(3ξ)]V[NMeL][ξV][NMeV][NMeTrp(4-OMe)]V[Phe(3R-OH)]V; ester 3-C) | inactive
C=C[C@@]1(C)CC[C@@H]([C@H](C)C(=O)/C=C/C(C)C)O1 | inactive
CN1CC[C@]2(c3cccc4c3N[C@@H]3N(C)CC[C@]43[C@@]34CCN(C)[C@@H]3Nc3ccccc34)c3ccccc3N[C@H]12 | 26.3 µM (active)
C=C1C(=O)C[C@H]2C[C@@H]1[C@]2(C)CCC=C(C)C | inactive
C/C1=C\CC(=O)/C=C/C=C\c2csc(n2)[C@@H](C)NC(=O)C[C@@](S)([C@@H](C)C(=O)O)CC1 | inactive
CS/C=C/C(N)=O | inactive
CC12C[C@]3(O)O[C@@H](O1)[C@]1(COC(=O)c4ccccc4)[C@@H]3CC21OC1OC(CO)C(O)C(O)C1O (stereo not given in full) | inactive
CC1(C)[C@H](Br)CC[C@]23C[C@]4(C)C(=O)CC12C[C@H]34 | inactive
C=CC(=C)CC[C@]1(C)[C@H]2C[C@H](OC(=O)C(C)CC)C=C3[C@H](OC(C)=O)O[C@H](OC(C)=O)[C@@]32[C@H](OC)C[C@@H]1C (stereo not given in full) | 6.8 µM (active)
O=Cc1ccc2n1C[C@@]1(C[C@H](O)[C@@H](CO)O1)OC2 | inactive
O=C1CC(c2cc(O)cc(O)c2)Oc2cc(O)ccc21 (stereo not given) | inactive
CCC[C@@H](C)/C=C(\C)[C@H](O)[C@H](C)/C=C/CC[C@@H](O)[C@H](C)[C@H](O)[C@H](C)[C@H](O)[C@H](C)[C@H]1O[C@H]([C@H](C)C(=O)O)CC[C@@H]1C | 9.33 µM (active)
CC(=O)NC[C@@H]1O[C@H](CC/C=C(C)/C(C)=C/C=O)[C@H](C)C[C@H]1O | inactive
Oc1ccc(C2c3c(O)cc(O)cc3[C@@H]3C(c4ccc(O)cc4)c4c(O)cc(O)cc4[C@H]23)cc1 (stereo not given in full) | inactive

SMILES | Potency
C[C@@H](CCC[C@]1(C)C(=O)C=C[C@]23C[C@H]4C[C@H](O[C@@]4(C)C2)C31)C(=O)N[C@@H](CO)C(=O)O (stereo not given in full) | inactive
C=C(NC(=O)c1csc(-c2nc3c(cc2O)-c2nc(cs2)C(=O)NC(C(C)O)C(=O)N/C(=C(\C)O)c2nc(cs2)C(=O)NC2c4nc(cs4)C(=O)NC(COC(=O)c4c5c6c(cccc6n4O)COC(=O)[C@@H](OC4C[C@](C)(O)[C@H](N(C)C)[C@H](C)O4)C2OC5)c2nc-3cs2)n1)C(N)=O (stereo not given in full) | inactive
CO[C@H]1/C=C/CC[C@@H](S[C@@H]2O[C@H](CO)[C@@H](O)[C@H](O)[C@H]2O)CC(=O)O[C@@H](/C(C)=C/[C@H](C)C(=O)CCCC2CC(=O)NC(=O)C2)[C@@H](C)[C@@H]1O | inactive
C1=C2CCCN[C@@H]2[C@@H]2CCN3CCCC[C@@H]3[C@H](C1)C2 | inactive
O=C(O)CC1OC(=O)c2c(O)cccc21 (stereo not given) | inactive
CCCCCCCCC[C@@H]1C[C@@H]2CC[C@H]3[C@@H](C(=O)OCCCCN=C(N)N)[C@@H](C)N=C(N1)N23 | inactive
CC(=O)O[C@@H]1C=C2C(=O)OC[C@]2(O)[C@@]2(C)CCCC(C)(C)[C@H]12 | 16.6 µM (active)
CC1C(=O)C23CCC1C[C@]21O[C@@H]2C(C)(C)C=CC(=O)[C@@]23COC1=O (stereo not given in full) | inactive
CO[C@@H]1[C@H](O)[C@@H](C)O[C@@H](OC[C@@H]2C(C)OC(=O)/C=C/[C@H](C)C(O[C@@H]3O[C@H](C)CC4(OC(=O)O[C@@H]4C)C3O)[C@@H](C)CC(C)C(=O)CC[C@H]3OC23)[C@@H]1OC (stereo not given in full) | inactive
CCCCCC[C@H](CCCCC[C@@H](O)C(N)=O)OC(=O)[C@@H]1CC=CN1C(=O)c1ccccc1O | inactive
OCc1ccc2ocnc2c1 | inactive
COc1cc(/C=C2/C(=O)N(c3ccc(O)cc3C(=O)O)[C@H](c3ccc(O)c(OC)c3)C2C(=O)Nc2ccc(O)cc2C(=O)O)ccc1O (stereo not given in full) | inactive
C=CC(C)(C)C(=O)[C@@H](C)[C@@H]1CC[C@](C)(C=C)O1 | inactive
O=c1cc(-c2ccc(O)c(O[C@@H]3O[C@H](CO)[C@@H](O)[C@H](O)[C@H]3O)c2)oc2cc(O[C@@H]3O[C@H](CO)[C@@H](O)[C@H](O)[C@H]3O)cc(O)c12 | inactive
COc1ccc(/C=C2\COc3cc(O)ccc3C2=O)cc1 | inactive
C/C=C/C(=O)[C@@H](C)C1=CC(=O)C2=C(O[C@@]34CC[C@H](O)C(C)(C)[C@@H]3CC[C@H](C)[C@@]4(C)C2)C1=O | 18.6 µM (active)
C[C@@]12CCC[C@@](C)(C(=O)O)[C@H]1C[C@@H](O)[C@]13C[C@H]4C[C@H](O[C@@]4(C)C1)[C@@H]23 | inactive
C=C(C)[C@@H]1CC[C@]2(C)CC[C@]3(C)[C@H](CC[C@@H]4[C@@]5(C)CC[C@H](O)C(C)(C)[C@@H]5CC[C@]43C)[C@@H]12 | inactive
O=C(O)[C@@]12COC3(O)C1CCN1CC[C@H]3[C@@H]1c1c2[nH]c2ccccc12 | inactive
CC1(C)CCC[C@]2(C)[C@@H]1CC[C@@]13C[C@@H](CC[C@H]12)C(C)(O)C3 (stereo not given in full) | inactive
